Drawing on the OligoGym collection, this text covers sensor-assay potency score (higher = more potent) for 15 sequences.
Also: reference of the scale not given here.

In the first experiment the target is COBRA1. Kind of experiment: pooled miR-30 sensor sort-seq; sequence = guide strand. To be noted: shRNA.
On to TTCTGATCCACATTGAAAGTGT, for which the sensor-assay potency score (higher = more potent) is -0.064.
TGACACTCGCTCCAGCAGCTTG had a sensor-assay potency score (higher = more potent) of -1.51.
The same measure, in the same setting: then AAACTTAGTGAAGCTTTCGGGA, with -0.764; and TTCTCTGTCTGGAACTGCTCGA, with -0.254; and TTTTTTCTCCGGAACCTTGGGC, with 0.129.
With TTCTTGTTCCTCTGCTTGGTGA, the sensor-assay potency score (higher = more potent) was -1.3.
In the case of TTGCTGTCCACGAACCGCTCTC, the sensor-assay potency score (higher = more potent) is -0.427.
On to ATGAGCATCGGGAGGAACCTGG, for which the sensor-assay potency score (higher = more potent) was -1.62.
The same measure, in the same setting: then TACAGCTTCACGTTCTTCCCCA, with 0.123; and ATGAGCTCTACCTCCATCTTGG, with -0.766; and TTGGATATGAGACTGGGGCTTT, with -0.217.

A further experiment addresses COG2. The experiment is described as above. To be noted: shRNA.
TAATCTCTTTACACTAGCCTGT registered a sensor-assay potency score (higher = more potent) of -0.36.
Regarding TTTCTCATGAAATGCATCGGGA, the sensor-assay potency score (higher = more potent) was -0.465.
In turn, TTAATCTCTTTACACTAGCCTG returned a sensor-assay potency score (higher = more potent) of -1.22.
TTGACAAACACAGAGTATCGTG had a sensor-assay potency score (higher = more potent) of -0.356.
